Source: PubChem BioAssay (National Center for Advancing Translational Sciences (NCATS))
Only some compounds are listed: those with a hit (about 7.1% of all), similar ones and a draw of the others.
MCF10A rerep: inducers of DNA re-replication in MCF 10A breast cells; MCF 10A DNA re-replication, Hoechst nuclear intensity, 48 h; Potency, µM (titrated, usually from 46.1 µM), without a hit: at the top dose activity, positive = re-replication, usual class: activators; actives 2.9% (n = 350,000); AID 624296; note: potency is the fitted concentration of half-maximal effect; % of control where 0% means no effect; nearly all actives have a fitted effect of over 50% in size
ATXN viability: reduces viability in counter-screen for ATXN expression inhibitors | S2 cells (HEK-293 line with an ATXN2-luciferase reporter) viability, CellTiter-Fluor protease fluorescence, 24 h | actives 0.49% (n = 400,000) | Potency, µM (doses to about 56.7 µM), hits mostly cytotoxic; note: potency is the fitted concentration of half-maximal effect; nearly all actives have a fitted effect of over 40% in size
IL-1B inflam inh: inflammasome signaling inhibition, IL-1 beta readout | actives 4.7% (n = 360,000) | AID 743279 | activity change, % at 57.5 µM | THP-1 LPS/ATP IL-1B secretion, AlphaLISA, 16 h; stronger effect = lower value; in the data active = activity change below about -50%; inconclusive = mostly about -30% to -49%; note: % is set by controls: 0 for no effect and ±100 for the full control effect
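THP-1 cells pretreated 1 hr with compounds (up to 57.5 uM final), then stimulated with LPS (250 ng/mL final) plus ATP (1.25 mM final); secreted IL-1B measured by AlphaLISA after 16 hr, decreased signal indicating inhibition.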
SW480 rereplic: induces DNA re-replication in SW480 colon adenocarcinoma cells; SW480 DNA re-replication, Hoechst DNA content imaging, 48 h; AID 624297; Potency, µM (titrated, usually from 46.1 µM), inactives show top-dose re-replication activation, most hits filed as activators; actives 1.8% (n = 340,000); note: potency is the fitted concentration of half-maximal effect; % of control where 0% means no effect; nearly all actives have a fitted effect of over 55% in size
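Image-based DNA-content assay: after two days of treatment, nuclei were labelled with the DNA dye Hoechst and imaged, and hits were compounds raising the count of nuclei showing high fluorescence intensity.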
PINK1 expr mod: modulators of PINK1 expression; PINK1 immunofluorescence, high-content cytometry, 24 h; Potency, µM (doses to about 76.6 µM), without a hit: at the top dose activation (PINK1 increase), actives largely listed as activators; AID 624263; actives 0.2% (n = 410,000); active = well fitted activation curve with a large enough effect; inconclusive = small, poorly fitted or top-dose-only effect; cell line not stated here; note: potency is the fitted concentration of half-maximal effect; % of control where 0% means no effect; nearly all actives have a fitted effect of over 65% in size
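Fluorescence from anti-PINK1 antibody, together with nuclear and cell stains, was scanned on a laser-scanning cytometer. Before staining, stable-line cells were incubated 24 hours with compounds at 5 concentrations; primary antibody 12 h at 10 degrees C.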
ATXN2 expr inh: reduces ATXN2 reporter expression in HEK-293 cells | HEK-293 ATXN2-luciferase reporter, luminescence, 24 h | Potency, µM (titrated, usually from 57 µM), without a hit: at the highest dose activity change, negative = inhibition, actives largely listed as inhibitors | actives 0.72% (n = 360,000); note: potency is the fitted concentration of half-maximal effect; % is set by controls: 0 for no effect and ±100 for the full control effect; nearly all actives have a fitted effect of over 55% in size
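qHTS (up to 57 uM final) was run with 24 h compound exposure of reporter cells at 37 °C. Each well was multiplexed: SteadyGlo luminescence measured ATXN2-luciferase expression after a fluorogenic Gly-Phe-AFC viability readout (25 uM final).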
An asterisk follows results filed as active; i = inactive; ? = inconclusive; / = no result given; [ ] = another dose, or the depositor's remark. Unless noted, calls come from the whole dose curve; as a rule, active = well fitted curve in the direction sought with a large enough effect; inconclusive = small, poorly fitted or top-dose-only effect, or another doubt; inactive = no such curve, though single readings can be large; an effect the other way counts as inactive or inconclusive.

SMILES	MCF10A rerep	ATXN viability	IL-1B inflam inh	SW480 rereplic	PINK1 expr mod	ATXN2 expr inh
O=C(CSC1=NC2(CCCCCC2)N=C1c1ccccc1)Nc1ccc2c(c1)OCCO2	0.5%	?	-75.3*	14.3%	1.7%	-32.2%
O=C(O)CSc1c(-c2ccccc2)c2cc(Cl)ccc2[nH]c1=O	14.7%	i	10.1	0.3%	1.4%	-5.7%
COc1ccc(CN(C(=O)c2ccc3c(c2)OCCO3)C(C(=O)NC2CCCCC2)c2ccc3ncccc3c2)cc1 (stereo unspecified)	13µM*	i	12.8	5.6%	1.5%[38.3 µM]	1.4%
COc1cccc(/C=N/Nc2ncnc(Cl)c2N)c1O	?	11.2µM*	14.0	?	?	?
N#CCCN/N=C(\Cc1nc2ccccc2[nH]1)c1ccccc1	2.0%	i	-13.2	0.2%	10.2%[38.3 µM]	33.7%
CNc1ccccc(C(=O)/C=C/c2ccccc2OC)c1=O	?	?	-104.2*	?	15.8%	?
CC(=O)Nc1ccc(NC(=O)C2CCN(S(=O)(=O)c3ccc4c(c3)CCCC(=O)N4)CC2)cc1	/	i	/	/	7.4%	0.8%
COc1cccc(C2C(C(=O)c3cc4ccccc4o3)=C(O)C(=O)N2c2cc(C)on2)c1OC (stereo unspecified)	17.5%	i	19.8	-4.8%	-0.5%	0.2%
COc1ccc(C2=NN(CN3C(=O)C(=O)c4ccccc43)C(c3ccc(Br)cc3)C2)cc1 (stereo unspecified)	?	i	-79.4*	1.1%	/	53.1%
Cc1cccc(OCCC(=O)Nc2ccc(C)c(S(=O)(=O)N3CCCCC3)c2)c1	22.4%	?	-71.9*	8.8%	1.1%	?
C#CCN1C(=O)S/C(=C\c2ccc(-c3ccc(C(=O)O)cc3C)o2)C1=O	-6.0%	i	30.1	20.0%	-1.4%	86.3%
Cc1ccc(Nc2nc(-c3cccnc3)cs2)cc1Cl	24.9%	i	-11.7	3.7%	6.2%	50.7%
COC(=O)c1ccc(NS(=O)(=O)c2cc(-c3cc(C)no3)ccc2OC)cc1	24.7%	?	35.2	18.4µM*	5.4%	/
COc1ccc(NC(=O)N2CCN(S(=O)(=O)c3ccc4c(ccn4C)c3)CC2)cc1OC	/	i	/	/	0.0%	-3.4%
O=C(O)CCCC(=O)NNc1nc(-c2ccccc2)c2cc(Cl)ccc2n1	2.2%	i	0.8	-7.9%	1.3%	/
COc1ccccc1C1=NOC(COc2ccc3c(C)cc(=O)oc3c2)C1 (stereo unspecified)	1.64µM*	i	14.5	8.2µM*	-0.1%	-8.5%
Cc1ccc(NC(=O)CCN2CCN(C/C=C/c3ccccc3)CC2)cc1C	?	i	-53.1*	7.4%	1.3%	-16.2%
CC(C)CSC1=NSC2=NC(=O)/C(=C\c3coc4ccccc4c3=O)C(=N)N12	20.6µM*	i	3.9	-9.3%	?	3.8%
O=C(/C=C/c1ccc2ccccc2n1)c1cc(Cl)ccc1O	11.7%	i	-6.7	11.1%	4.3%	60.6%
COc1ccc2c(c1)C(C)=CC(C)(C)N2S(=O)(=O)c1ccc(Br)cc1	?	i	82.3	18.4µM*	7.1%	-23.7%
Cn1cnc2c(F)c(Nc3ccc(Br)cc3F)c(C(=O)NOCCO)cc21	/	/	/	/	/	14.0%
CCN(CC)S(=O)(=O)c1ccc(N2CCc3ccccc3C2)nc1	?	i	-101.2*	?	-1.3%	-14.3%
O=C(c1ccc2c(c1)N(Cc1ccccc1)C(=O)c1ccccc1S2(=O)=O)N1CCN(Cc2ccccc2)CC1	/	/	/	/	2.5%	/
O=C1CCCc2cc3c(cc21)CC1(C3)Cc2cc3c(cc2C1)C(=O)CCC3	3.26µM*	i	0.0	5.8µM*	4.4%	/
CCOC(=O)c1c(-c2ccccc2)oc2ccc(OC(C)C(=O)O)cc12 (stereo unspecified)	6.7%	i	-11.4	-11.4%	0.2%	-11.8%
SMILES	MCF10A rerep	ATXN viability	IL-1B inflam inh	SW480 rereplic	PINK1 expr mod	ATXN2 expr inh
Cc1cc(C(=O)N/N=C/c2ccc(-c3cccc(Br)c3)o2)n[nH]1	?	?	-1.5	20.6µM*	8.8%	/
NS(=O)(=O)c1cccc(NC(=O)c2cc3ccccc3o2)c1	4.7%	i	-16.1	18.4µM*	2.1%	31.2%
COc1ccc(C(=O)N2CCN(c3cccc(Cl)c3)CC2)c(OC)c1	18.4µM*	i	2.0	?	4.1%	-11.0%
Nc1nc(O)c(N=Nc2ccc(S(N)(=O)=O)cc2)c(=O)[nH]1	-0.8%	?	23.3	-5.1%	2.3%	-23.4%
Cc1ccc(N2C(=O)CC(N(O)C3CC(=O)N(c4ccc(C)cc4)C3=O)C2=O)cc1 (stereo unspecified)	4.1%	i	0.1	0.2%	-3.8%	1.4%
Cc1ccc([C@H]2C(C#N)=C(N)Oc3cc(C)oc(=O)c32)o1	?	i	-106.2*	?	5.1%	-26.7%
CCSc1nc(N)c(C#N)c(-c2ccccc2Cl)c1C#N	?	?	11.3	-12.0%	11.4%[38.3 µM]	-29.2%
CCOc1ccc2c(c1)C(C)=CC(C)(C)N2S(=O)(=O)c1ccc(NC(C)=O)cc1	?	i	65.9	?	2.7%	/
Cc1cc(S(=O)(=O)ON2C(=O)c3ccccc3C2=O)ccc1F	?	?	-16.2	8.0%	4.3%	/
COc1ccccc1/C=C/C(=O)N1CCCC1	-0.2%	i	-15.4	-0.5%	2.2%	6.9%
COc1ccc(-c2nc(CSCC(=O)NC3CCCc4ccccc43)c(C)o2)cc1 (stereo unspecified)	16.4µM*	i	?	14.6%	-6.2%	-15.7%
O=C(CCN1CCN(c2ccccc2)CC1)c1ccc(Cl)cc1	15.8%	i	-7.3	?	1.0%	-1.7%
CC1CCC(C(C)C)C(OC(=O)C[n+]2cc(-c3ccc(Cl)cc3)n3c2CCC3)C1 (stereo unspecified)	?	i	-86.1*	-8.5%	?	?
Cc1cc(C)n(C(=O)/C(C#N)=N\Nc2ccccc2[N+](=O)[O-])n1	6.0%	i	-1.4	2.2%	3.3%	-3.3%
COc1ccccc1C(=O)Nc1ccc(CN2CCCCC2)cc1	28.5%	i	-4.5	-6.9%[9.22 µM]	-0.4%	12.5%
